From paper PMC5540273 (PLoS ONE, 2017) come the findings set out here.

Molecules are shown by their SMILES. Values joined by “and” are separate entries in the source; they are usually repeats but may differ in a detail not shown here. Equal entries are not always repeated. Where two headings read alike, the source gives them in different places.

One experiment relates to BLK. The settings on record: concentration: 1 μM, replicates: in singlicate, n = 1.
A further experiment concerns BMPR1A. The settings on record: concentration: 1 μM, replicates: in singlicate; n = 1.
The next experiment deals with BMPR1B. The conditions noted are these: concentration: 1 μM, replicates: in singlicate; n = 1.
Another experiment concerns BMPR2. The settings on record: concentration: 1 μM, replicates: in singlicate, n = 1.
The test system of a further experiment is BMX. The conditions noted are these: concentration: 1 μM, replicates: in singlicate; n = 1.
The test system of another experiment is BRAF. The conditions noted are these: concentration: 1 μM, replicates: in singlicate, n = 1.
The test system of a further experiment is T1, BRK.
T1 construct: gene PTK6
The conditions noted are these: concentration: 1 μM, replicates: in singlicate, n = 1.

Another experiment relates to BRSK1. The settings on record: concentration: 1 μM, replicates: in singlicate, n = 1.
In the next experiment the test system is BRSK2. The settings on record: concentration: 1 μM, replicates: in singlicate, n = 1.
In a further experiment the test system is BTK. The conditions noted are these: concentration: 1 μM, replicates: in singlicate, n = 1.
Another experiment deals with BUB1. The conditions noted are these: concentration: 1 μM, replicates: in singlicate, n = 1.
For a further experiment, the system named is CAMK1B. The conditions noted are these: concentration: 1 μM, replicates: in singlicate, n = 1.
For the next experiment, the system named is CAMK1D. The settings on record: concentration: 1 μM, replicates: in singlicate, n = 1.
The next experiment has as its system CAMK1G. The conditions noted are these: concentration: 1 μM, replicates: in singlicate, n = 1.
The test system of a further experiment is CAMK1. The settings on record: concentration: 1 μM, replicates: in singlicate, n = 1.
The next experiment has as its system CAMK2A. The settings on record: concentration: 1 μM, replicates: in singlicate; n = 1.
The next experiment has as its system CAMK2B. The settings on record: concentration: 1 μM, replicates: in singlicate; n = 1.
The test system of a further experiment is CAMK2D. The conditions noted are these: concentration: 1 μM, replicates: in singlicate; n = 1.
The test system of the next experiment is CAMK2G. The conditions noted are these: concentration: 1 μM, replicates: in singlicate; n = 1.
The test system of a further experiment is CAMK4. The settings on record: concentration: 1 μM, replicates: in singlicate, n = 1.
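Note: KINOMEscan kinase panel screen.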

`Cl.Cl.Cl.Fc1ccc(-c2ncn(C3CCNCC3)c2-c2ccnc(Nc3ccccc3)n2)cc1` [SB-238039]: the “%Inh” value in the experiment on BLK (1 µM) was 56% and 27%; with BMPR1A it was 0%; in the experiment with BMPR1B it was 0%; in the experiment on BMPR2 (1 µM), 42% and 11%; with BMX, 0%; in the experiment with BRAF (1 µM), 19% and 0%. The “%Inh” value in the experiment with BRK (1 µM) is 0% and 19%; in the experiment with BRSK1 (1 µM) it was 0% and 29%; in the experiment on BRSK2 (1 µM), 7% and 9%; with BTK (1 µM), 0% and 9%; with BUB1 (1 µM) it was 88% and 65%; in the experiment with CAMK1B (1 µM) it was 0% and 42%. The “%Inh” value in the experiment with CAMK1D (1 µM) is 0% and 9%; with CAMK1G (1 µM) it was 9% and 0%; in the experiment on CAMK1 (1 µM), 7% and 0%; in the experiment with CAMK2A, 0%; in the experiment with CAMK2B it was 0%; in the experiment with CAMK2D it was 0%. Moreover, the “%Inh” value was 0% in the experiment on CAMK2G; 18% and 26% with CAMK4 (1 µM).
Consider `COc1cc2c(cc1OC[C@@H](O)CO)ncc1c3ccc(C#N)cc3[nH]c21`, for which the “%Inh” value worked out at 24% in the experiment with BLK; 5% in the experiment on BMPR1A; 0% with BMPR1B; 0% with BMPR2; 0% in the experiment on BMX; 0% in the experiment with BRAF. Besides, the “%Inh” value is reported as 0% with BRK; 0% in the experiment on BRSK1; 0% in the experiment with BRSK2; 0% in the experiment on BTK; 94.3% in the experiment with BUB1; 27% with CAMK1B. The “%Inh” value in the experiment with CAMK1D was found to be 0%; in the experiment with CAMK1G, 0%; with CAMK1, 0%; with CAMK2A, 89%; in the experiment on CAMK2B, 61%; with CAMK2D it was 84%. The entries for the “%Inh” value in the experiment on CAMK2G and with CAMK4 were 61% and 0%, respectively.
For the molecule `O=C(NCCCN1CCOCC1)c1cccc(Nc2nccc(Nc3ccc(Oc4ccccc4)cc3)n2)c1` [GW663929], the “%Inh” value with BLK was determined as 95.4%; with BMPR1A, 0%; in the experiment on BMPR1B, 0%; in the experiment on BMPR2, 15%; in the experiment on BMX, 54%; with BRAF, 0%. Besides, the “%Inh” value in the experiment with BRK is listed as 69%; in the experiment on BRSK1, 6%; with BRSK2, 0%; in the experiment on BTK it was 51%; with BUB1, 28%; in the experiment with CAMK1B, 37%. Also, the “%Inh” value with CAMK1D is on record as 33%; in the experiment on CAMK1G, 0%; in the experiment with CAMK1 it was 55%; with CAMK2A, 3%; in the experiment with CAMK2B, 6%; in the experiment with CAMK2D it was 2%. Further, the “%Inh” value in the experiment on CAMK2G and in the experiment on CAMK4 was 0% in each case.
As to `O=c1cc(N2CCOCC2)nc2n(Cc3cccc(F)c3)ccn12` [GSK2297430], the “%Inh” value with BLK is reported as 32%; in the experiment on BMPR1A, 0%; in the experiment with BMPR1B, 0%; with BMPR2 it was 0%; in the experiment with BMX, 12%; in the experiment with BRAF it was 6%. For the same molecule, the “%Inh” value in the experiment on BRK is listed as 23%; in the experiment on BRSK1, 0%; in the experiment on BRSK2, 0%; in the experiment with BTK, 0%; with BUB1, 0%; in the experiment on CAMK1B, 4%. The “%Inh” value in the experiment with CAMK1D was found to be 15%; in the experiment on CAMK1G it was 0%; in the experiment on CAMK1 it was 4%; in the experiment on CAMK2A, 0%; with CAMK2B, 0%; in the experiment on CAMK2D, 0%. For the same molecule, the “%Inh” value stood at 13% in the experiment with CAMK2G and 11% in the experiment on CAMK4.
For `O=C1Cc2cc(Nc3nc(NCc4cccc(S(=O)(=O)C(F)(F)F)c4)ncc3C(F)(F)F)ccc2N1`, the “%Inh” value in the experiment on BLK worked out at 1%; with BMPR1A it was 0%; with BMPR1B, 18%; in the experiment with BMPR2 it was 19%; with BMX, 0%; in the experiment with BRAF, 1%. Moreover, the “%Inh” value in the experiment on BRK is given as 0%; in the experiment with BRSK1, 3%; with BRSK2, 0%; in the experiment on BTK, 0%; in the experiment with BUB1, 34%; with CAMK1B, 11%. For the same molecule, the “%Inh” value turned out to be 0% in the experiment with CAMK1D; 2% in the experiment with CAMK1G; 0% in the experiment with CAMK1; 0% with CAMK2A; 0% in the experiment on CAMK2B; 5% in the experiment on CAMK2D. Besides, the results for the “%Inh” value in the experiment with CAMK2G and with CAMK4 were 8% and 4%, respectively.
As for `O=c1cc(N2CCOCC2)nc2n(Cc3cccc4ccccc34)ccn12` [GSK2333389], the “%Inh” value was 21% in the experiment on BLK; 0% in the experiment with BMPR1A; 0% in the experiment with BMPR1B; 0% in the experiment with BMPR2; 7% in the experiment on BMX; 9% with BRAF. In addition, the “%Inh” value with BRK is reported as 0%; in the experiment with BRSK1 it was 1%; in the experiment with BRSK2, 0%; in the experiment with BTK, 0%; with BUB1, 32%; with CAMK1B, 4%. Further, the “%Inh” value was determined as 15% in the experiment with CAMK1D; 0% in the experiment with CAMK1G; 0% with CAMK1; 0% in the experiment with CAMK2A; 0% with CAMK2B; 0% in the experiment with CAMK2D. The “%Inh” value with CAMK2G and in the experiment with CAMK4 was 0% each time.
As for `O=C1NC(=O)C(N2CCc3ccccc32)=C1c1cccc(Cl)c1` [SB-408010], the “%Inh” value in the experiment on BLK worked out at 0%; with BMPR1A it was 23%; in the experiment with BMPR1B, 0%; in the experiment with BMPR2, 4%; with BMX it was 26%; with BRAF, 3%. The “%Inh” value with BRK turned out to be 0%; in the experiment with BRSK1, 0%; with BRSK2, 0%; with BTK it was 23%; in the experiment on BUB1 it was 0%; in the experiment on CAMK1B, 0%. In addition, the “%Inh” value worked out at 17% in the experiment on CAMK1D; 0% with CAMK1G; 24% in the experiment on CAMK1; 0% with CAMK2A; 0% in the experiment with CAMK2B; 10% in the experiment on CAMK2D. Further, the figures for the “%Inh” value in the experiment with CAMK2G and with CAMK4 were 0% and 1%, respectively.
For `c1ccc(-c2n[nH]cc2-c2ccnc3ccccc23)nc1` [GW271431], the “%Inh” value amounted to 49% with BLK; 0% with BMPR1A; 13% with BMPR1B; 0% in the experiment with BMPR2; 22% in the experiment with BMX; 0% in the experiment with BRAF. Besides, the “%Inh” value in the experiment with BRK stood at 22%; in the experiment with BRSK1, 0%; in the experiment on BRSK2 it was 0%; in the experiment with BTK it was 0%; with BUB1, 0%; in the experiment with CAMK1B it was 23%. Also, the “%Inh” value in the experiment on CAMK1D is on record as 28%; with CAMK1G, 13%; in the experiment with CAMK1, 23%; in the experiment on CAMK2A it was 0%; in the experiment on CAMK2B, 0%; in the experiment with CAMK2D, 19%. The “%Inh” value in the experiment on CAMK2G was 25%; in the experiment on CAMK4, 0%.
With `COCCNC(=O)c1ccc(-c2cc(C(=O)NC3CC3)cc(F)c2C)cc1` [GW868318], the “%Inh” value in the experiment with BLK was 0%; with BMPR1A it was 19%; in the experiment with BMPR1B, 19%; in the experiment on BMPR2 it was 46%; in the experiment with BMX, 7%; with BRAF it was 10%. For the same molecule, the “%Inh” value in the experiment on BRK was 0%; in the experiment on BRSK1 it was 0%; in the experiment on BRSK2, 18%; in the experiment with BTK, 0%; in the experiment with BUB1, 51%; in the experiment on CAMK1B, 5%. Moreover, the “%Inh” value came to 10% in the experiment on CAMK1D; 0% in the experiment on CAMK1G; 14% in the experiment on CAMK1; 7% with CAMK2A; 10% with CAMK2B; 8% in the experiment with CAMK2D. In addition, the “%Inh” value is listed as 13% in the experiment with CAMK2G and 7% in the experiment on CAMK4.
Consider `CC(C)(C)n1cnc2c(N)ncnc21` [SKF-97359], for which the “%Inh” value with BLK is 0%; in the experiment on BMPR1A it was 0%; in the experiment on BMPR1B, 0%; with BMPR2, 36%; with BMX, 0%; in the experiment with BRAF it was 0%. Besides, the “%Inh” value is 0% in the experiment on BRK; 0% with BRSK1; 3% with BRSK2; 19% in the experiment on BTK; 52% in the experiment on BUB1; 63% in the experiment on CAMK1B. The “%Inh” value in the experiment on CAMK1D was 1%; in the experiment with CAMK1G, 0%; with CAMK1, 0%; with CAMK2A, 0%; in the experiment on CAMK2B, 0%; with CAMK2D it was 0%. Further, the “%Inh” value with CAMK2G and in the experiment on CAMK4 was 0% throughout.
With `C[C@@H](Oc1cc(-n2cnc3ccc(NC(=O)NC(C)(C)C)cc32)sc1C(N)=O)c1ccccc1Cl` [GSK346294], the “%Inh” value with BLK turned out to be 0%; in the experiment with BMPR1A it was 0%; in the experiment with BMPR1B, 0%; with BMPR2, 5%; in the experiment on BMX it was 22%; in the experiment on BRAF, 0%. Besides, the “%Inh” value in the experiment with BRK was 17%; in the experiment with BRSK1, 10%; in the experiment on BRSK2, 15%; with BTK, 6%; in the experiment with BUB1, 35%; in the experiment with CAMK1B it was 32%. The “%Inh” value with CAMK1D is 19%; in the experiment with CAMK1G, 2%; in the experiment with CAMK1 it was 11%; with CAMK2A, 9%; in the experiment with CAMK2B, 0%; in the experiment on CAMK2D, 18%. The “%Inh” value in the experiment on CAMK2G was 23%; in the experiment on CAMK4, 3%.
